Assay results as given in PubChem BioAssay (Tox21).
Records with an inconclusive call do not appear. Calls of active or inactive are those of the source. Unless noted, calls follow the shape of the full dose curve.

Tests used:
[1] = Nuclear factor erythroid 2-related factor 2/antioxidant responsive element (Nrf2/ARE) small molecule agonists: qHTS cell viability counter screen in human keratinocytes (AID 1919968; active = well fitted curve in the direction sought with a large enough effect in the repeat runs; an effect the other way counts as inactive or inconclusive; also: nearly all actives have a fitted effect of over 55% in size; also: potency is read from the fitted curve at half-maximal effect)
How it was run: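 After a 5 h attachment period, ARE-reporter keratinocytes were dosed with compounds in DMSO and then cultured 23 h at 37 C. Cell viability came from CellTiter-Fluor signal read after a further 1 h.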

[2] = Nuclear factor erythroid 2-related factor 2/antioxidant responsive element (Nrf2/ARE) small molecule agonists: luciferase reporter gene qHTS assay in human keratinocytes (AID 1919969); also: nearly all actives have a fitted effect of over 35% in size; also: potency is read from the fitted curve at half-maximal effect
[3] = target: Gonadotropin-releasing hormone receptor (Homo sapiens) (UniProt P30968); assay: Human gonadotropin-releasing hormone receptor (GnRHR) small molecule agonists, calcium flux assay in GnRHR-HEK293 cells (AID 1920063); also: nearly all actives have a fitted effect of over 35% in size
How it was run: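 We seeded human GnRHR-expressing HEK293 cells for 18 hours, loaded them with calcium dye for an hour at 37 C, added test compounds, and recorded fluorescence intensity kinetically for three minutes.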

[4] = target: KiSS-1 receptor (Homo sapiens) (UniProt Q969F8); assay: Human kisspeptin (KISS1R) small molecule agonists, calcium flux assay in KISS1R-HEK293 cells (AID 1920064; active = well fitted curve in the direction sought with a large enough effect in the repeat runs; an effect the other way counts as inactive or inconclusive)
How it was run: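 Kinetic calcium assay, 1 s sampling over 3 min at Ex/Em 480/540, in HEK293 cells engineered with human KISS1R; compounds delivered in DMSO after 1 h dye loading.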

[5] = G protein-coupled receptor (GPCR) small molecule agonists, calcium flux assay: HEK293 wild type cell line counter screen (AID 1920065)
How it was run: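 Calcium-sensitive dye, loaded 1 h at 37 C into cells cultured 18 h, reports compound-evoked calcium release as fluorescence (Ex/Em 480/540), measured over 3 min. Agonist mode; 15-point titrations, triplicate.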

[6] = p53 small molecule agonists, cell-based qHTS assay with human liver microsomes: qHTS cell viability counter screen (AID 1963579); also: nearly all actives have a fitted effect of over 45% in size
How it was run: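 After the 460/530 nm beta-lactamase read, CellTiter-Glo was added to the same wells and luminescence measured after 30 min at room temperature, giving viability of p53RE-bla cells treated 16 h with compounds plus microsomes and NADPH.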

[7] = p53 small molecule agonists, cell-based qHTS assay with rat liver microsomes: qHTS cell viability counter screen (AID 1963580); also: nearly all actives have a fitted effect of over 45% in size; also: potency is read from the fitted curve at half-maximal effect
How it was run: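 p53RE-bla HCT-116 cells (4,000/well) rested 5 h at 37 C, then given Tox21 compounds in DMSO with rat liver microsomes (0.5 mg/mL final) plus NADPH (0.5 mg/mL final) for 16 h at 37 C. Viability read by CellTiter-Glo luminescence after 30 min at room temperature.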

[8] = p53 small molecule agonists, cell-based qHTS assay: qHTS cell viability counter screen (AID 1963581); also: nearly all actives have a fitted effect of over 45% in size; also: potency is read from the fitted curve at half-maximal effect
How it was run: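 Following 5 h attachment, HCT-116 p53RE-bla cells took up compound for 16 h at 37 C; the reporter was read with B/G FRET substrate (2 h RT), and viability then via CellTiter-Glo ATP luminescence.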

[9] = p53 small molecule agonists, cell-based qHTS assay (AID 1963582; active = well fitted activation curve with a large enough effect in the signal ratio in the repeat runs, not every such curve was filed as active; the % refers to the signal ratio)
How it was run: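 In this cell-based concentration-response screen, a p53 response element drives beta-lactamase; cells received DMSO-borne compounds after 5 h culture and were incubated a further 16 h before FRET substrate development.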

[10] = target: 5-hydroxytryptamine receptor 2A (Homo sapiens) (UniProt P28223); assay: 5-hydroxytryptamine receptor 2A (HTR2A) small molecule antagonists, cell-based qHTS assay (AID 1963586); also: nearly all actives have a fitted effect of over 45% in size
How it was run: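 Antagonist-mode intracellular calcium assay: DOI (4 nM) added after 5 min compound pre-incubation at room temperature to dye-loaded HTR2A-CHO cells. Fluorescence followed for 3 min, sampled every second.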

[11] = target: 5-hydroxytryptamine receptor 2A (Homo sapiens) (UniProt P28223); assay: 5-hydroxytryptamine receptor 2A (HTR2A) small molecule agonists, cell-based qHTS assay (AID 1963587); also: nearly all actives have a fitted effect of over 30% in size
How it was run: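 HTR2A-CHO cells, plated 18 h at 37 C/5% CO2, dye-loaded 1 h at 37 C; compounds in DMSO added by pin tool (agonist mode). Intracellular calcium flux read as kinetic fluorescence on FDSS over 2 min at 1 s intervals.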

[12] = cAMP Responsive Elements (CRE) small molecule agonists, cell-based qHTS assay (AID 1963590)
How it was run: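 A CRE-responsive beta-lactamase reporter in HEK 293T cells was used. Treatment ran 3 h at 37 C; detection used LiveBLAzer B/G FRET substrate for 2 h at room temperature.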

[13] = cAMP Responsive Elements (CRE) small molecule antagonists, cell-based qHTS assay (AID 1963591; active = well fitted inhibition curve with a large enough effect in the signal ratio in the repeat runs, not every such curve was filed as active; the % refers to the signal ratio)
How it was run: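 HEK293T cells carrying a CRE-driven beta-lactamase reporter receive compound and NKH477 (0.25 uM final) for 3 h. Fluorescence from LiveBLAzer B/G FRET substrate is read after 2 h at room temperature.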

[14] = target: Beta-2 adrenergic receptor (Homo sapiens) (UniProt P07550); assay: Adrenergic beta2 receptor (ADRB2) small molecule antagonists, cell-based qHTS assay (AID 1963592); also: series mostly up to about 92 µM; nearly all actives have a fitted effect of over 50% in size
How it was run: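 Cells (CHO, stable ADRB2 overexpression) incubated 18-20hr at 37C; compounds added from DMSO; agonist mix (1nM isoproterenol, 100uM IBMX, 25uM Ro-20-1724) added; 0.5hr RT; d2-cAMP and anti-cAMP-cryptate added; 1hr RT; 665/615 nm read.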

[15] = target: D(2) dopamine receptor (Homo sapiens) (UniProt P14416); assay: Dopamine D2 receptor (DRD2) small molecule agonists, cell-based qHTS assay (AID 1963594); also: nearly all actives have a fitted effect of over 35% in size
How it was run: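 HEK293 cells stably expressing DRD2 were cultured 24 h at 37 C, then given Ro20-1724 (0.1 mM final) and compounds for 10 min at room temperature. NKH477 (200nM) was then added for 30 min. cAMP was read by HTRF.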

[16] = target: D(2) dopamine receptor (Homo sapiens) (UniProt P14416); assay: Dopamine D2 receptor (DRD2) small molecule antagonists, cell-based qHTS assay (AID 1963595; active = well fitted inhibition curve with a large enough effect in the signal ratio in the repeat runs, with a control signal flat; the % refers to the signal ratio)
How it was run: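 HEK293 cells stably expressing DRD2 were preincubated with 0.1 mM Ro20-1724, then with compound for 10 min at room temperature. Cells were stimulated with 200 nM NKH477 plus 12 nM quinpirole for 30 min, and cAMP was read by HTRF.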

[17] = p53 small molecule agonists, cell-based qHTS assay with rat liver microsomes (AID 1963578)
How it was run: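 Metabolic activation is supplied by rat liver microsomes with NADPH (each 0.5 mg/mL final). p53RE-bla cells incubate with compound 16 h at 37 C; reporter activity is measured by LiveBLAzer fluorescence.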

[18] = target: Muscarinic acetylcholine receptor M1 (Homo sapiens) (UniProt P11229); assay: Cholinergic receptor muscarinic 1 (CHRM1) small molecule antagonists, cell-based qHTS assay (AID 1963588); also: nearly all actives have a fitted effect of over 40% in size
How it was run: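 CHRM1-CHO calcium-flux assay, antagonist mode. Cells were seeded 18 h, dye-loaded 1 h at 37 C and given compound for 5 min at RT, then acetylcholine was added at 50nM. FDSS fluorescence was read 3 min; 15 concentrations, three runs.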

[19] = target: Muscarinic acetylcholine receptor M1 (Homo sapiens) (UniProt P11229); assay: Cholinergic receptor muscarinic 1 (CHRM1) small molecule agonists, cell-based qHTS assay (AID 1963589); also: nearly all actives have a fitted effect of over 35% in size
How it was run: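 Measures agonist-induced intracellular calcium rise. Stable human CHRM1 CHO line, 1 h dye load at 37 C, compounds from DMSO, kinetic fluorescence read.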

[20] = p53 small molecule agonists, cell-based qHTS assay with human liver microsomes (AID 1963577);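 also: p53 response element beta-lactamase reporter cells with liver microsomes plus NADPH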
How it was run: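 Steps: plate p53RE-bla cells, incubate 5 h at 37 C; add compound in DMSO; add microsomes (0.5 mg/mL final) and NADPH (0.5 mg/mL final); incubate 16 h at 37 C; add LiveBLAzer, 2 h RT; read fluorescence.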
% is scaled to controls: 0 for no effect and ±100 for the full control effect.

Beta-2 adrenergic receptor (Homo sapiens), sequence (P07550 whole entry, looked up): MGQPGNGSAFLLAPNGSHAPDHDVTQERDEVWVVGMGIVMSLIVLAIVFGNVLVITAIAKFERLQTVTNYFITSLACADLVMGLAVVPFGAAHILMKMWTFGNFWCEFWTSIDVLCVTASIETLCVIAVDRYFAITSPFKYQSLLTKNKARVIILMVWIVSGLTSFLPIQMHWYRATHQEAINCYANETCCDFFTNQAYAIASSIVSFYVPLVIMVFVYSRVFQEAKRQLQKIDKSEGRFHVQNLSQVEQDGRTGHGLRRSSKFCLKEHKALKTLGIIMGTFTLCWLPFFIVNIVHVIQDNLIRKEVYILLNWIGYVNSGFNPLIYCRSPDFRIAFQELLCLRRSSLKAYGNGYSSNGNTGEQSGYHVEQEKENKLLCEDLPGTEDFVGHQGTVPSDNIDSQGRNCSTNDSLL
D(2) dopamine receptor (Homo sapiens), sequence (P14416 whole entry, looked up): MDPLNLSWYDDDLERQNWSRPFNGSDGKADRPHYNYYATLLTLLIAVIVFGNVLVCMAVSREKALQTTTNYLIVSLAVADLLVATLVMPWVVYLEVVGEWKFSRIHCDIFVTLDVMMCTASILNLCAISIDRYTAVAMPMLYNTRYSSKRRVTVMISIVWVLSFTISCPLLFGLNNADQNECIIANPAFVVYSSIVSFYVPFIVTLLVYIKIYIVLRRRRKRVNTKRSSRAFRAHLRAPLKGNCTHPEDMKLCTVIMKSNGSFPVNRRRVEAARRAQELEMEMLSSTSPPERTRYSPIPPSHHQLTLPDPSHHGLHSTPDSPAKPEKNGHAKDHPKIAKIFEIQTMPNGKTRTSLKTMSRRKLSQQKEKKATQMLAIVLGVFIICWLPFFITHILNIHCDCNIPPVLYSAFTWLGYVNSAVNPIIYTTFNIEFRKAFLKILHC
KiSS-1 receptor (Homo sapiens), sequence (Q969F8 whole entry, looked up): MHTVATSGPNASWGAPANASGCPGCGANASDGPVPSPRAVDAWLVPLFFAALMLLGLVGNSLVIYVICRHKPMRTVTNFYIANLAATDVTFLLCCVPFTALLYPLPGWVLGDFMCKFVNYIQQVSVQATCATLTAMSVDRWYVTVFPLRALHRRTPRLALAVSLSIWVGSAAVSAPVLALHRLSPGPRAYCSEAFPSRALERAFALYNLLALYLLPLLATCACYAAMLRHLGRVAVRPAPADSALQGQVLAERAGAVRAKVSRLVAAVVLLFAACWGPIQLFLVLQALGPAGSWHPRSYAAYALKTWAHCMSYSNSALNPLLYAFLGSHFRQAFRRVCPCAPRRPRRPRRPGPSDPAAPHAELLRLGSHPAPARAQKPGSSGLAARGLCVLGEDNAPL
Muscarinic acetylcholine receptor M1 (Homo sapiens), sequence (P11229 whole entry, looked up): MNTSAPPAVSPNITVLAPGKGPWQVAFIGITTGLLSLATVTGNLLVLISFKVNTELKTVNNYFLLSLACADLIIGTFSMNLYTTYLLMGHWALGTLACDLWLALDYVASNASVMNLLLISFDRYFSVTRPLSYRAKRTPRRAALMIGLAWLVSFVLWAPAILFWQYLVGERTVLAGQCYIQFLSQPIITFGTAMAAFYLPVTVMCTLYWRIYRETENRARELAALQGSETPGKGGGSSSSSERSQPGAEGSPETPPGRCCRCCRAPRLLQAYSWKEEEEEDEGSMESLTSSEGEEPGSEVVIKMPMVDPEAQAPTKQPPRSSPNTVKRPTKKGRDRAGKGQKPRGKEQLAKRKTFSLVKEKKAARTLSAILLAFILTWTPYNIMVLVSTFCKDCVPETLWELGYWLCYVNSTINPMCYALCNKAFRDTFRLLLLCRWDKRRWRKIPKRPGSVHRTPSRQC
Gonadotropin-releasing hormone receptor (Homo sapiens), sequence (P30968 whole entry, looked up): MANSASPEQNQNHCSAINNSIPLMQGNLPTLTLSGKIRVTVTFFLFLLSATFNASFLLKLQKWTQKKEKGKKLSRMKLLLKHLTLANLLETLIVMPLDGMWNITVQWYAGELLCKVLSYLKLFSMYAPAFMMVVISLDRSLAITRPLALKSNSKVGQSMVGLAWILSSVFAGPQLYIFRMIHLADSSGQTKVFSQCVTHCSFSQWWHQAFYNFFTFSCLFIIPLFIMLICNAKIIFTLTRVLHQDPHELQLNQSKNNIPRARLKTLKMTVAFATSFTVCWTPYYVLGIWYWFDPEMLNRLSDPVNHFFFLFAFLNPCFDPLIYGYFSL
5-hydroxytryptamine receptor 2A (Homo sapiens), sequence (P28223 whole entry, looked up): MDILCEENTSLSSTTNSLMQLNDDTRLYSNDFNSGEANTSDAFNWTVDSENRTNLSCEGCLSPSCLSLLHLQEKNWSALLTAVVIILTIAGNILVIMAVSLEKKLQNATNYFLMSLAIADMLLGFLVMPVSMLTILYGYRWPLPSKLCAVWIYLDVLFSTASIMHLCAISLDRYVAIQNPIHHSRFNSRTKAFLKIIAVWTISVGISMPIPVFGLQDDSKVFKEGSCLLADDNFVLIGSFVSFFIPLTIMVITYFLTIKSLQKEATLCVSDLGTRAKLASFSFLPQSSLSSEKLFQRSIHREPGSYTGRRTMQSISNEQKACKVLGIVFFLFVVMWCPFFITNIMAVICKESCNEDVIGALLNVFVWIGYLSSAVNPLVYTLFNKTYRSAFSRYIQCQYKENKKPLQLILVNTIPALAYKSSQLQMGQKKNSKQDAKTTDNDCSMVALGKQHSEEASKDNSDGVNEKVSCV

CCC1C(=O)OCC1Cc1cncn1C (stereo not given)
inactive: Potency [1] | Potency [2] | Potency [3] | outcome [4] | outcome [5] | Potency [6] | Potency [7] | Potency [8] | Potency [9] | Potency [10] | Potency [11] | Potency [12] | Potency [13] | Potency [14] | Potency [15] | Potency [16]

CCN(CC)c1ccc(C(=C2C=CC(=[N+](CC)CC)C=C2)c2ccc(S(=O)(=O)O)cc2S(=O)(=O)[O-])cc1
active: Potency [1] 24.3 µM | Potency [7] 18.2 µM | Potency [8] 9.13 µM
inactive: Potency [2] | Potency [3] | outcome [4] | outcome [5] | Potency [17] | Potency [9] | Potency [10] | Potency [18] | Potency [19] | Potency [12] | Potency [13]

[O]=[Mo](=[O])=[O]
inactive: activity change, negative = cytotoxicity [1] 1.36% [at 19 µM] | activity, positive = activation [2] -5.06% [at 19 µM] | activity change [3] -0.246% [at 11.8 µM, active compounds read high] | activation [4] -1.57% [at 15.8 µM] | activation [20] -1.11% [at 13.5 µM] | activation [17] -0.845% [at 13.6 µM] | activity change, negative = cytotoxicity [6] 2.49% [at 13.5 µM] | activity change, negative = cytotoxicity [7] 5.17% [at 13.5 µM] | activity change, negative = cytotoxicity [8] 14.2% [at 13.5 µM] | activation [9] -2.07% [at 13.5 µM] | activity, negative = inhibition [10] -16.5% [at 12.7 µM] | activation [11] 4.75% [at 15.9 µM] | activity, negative = inhibition [18] 1.32% [at 12.6 µM] | activation [19] 0.586% [at 15.8 µM] | activation [12] 0.435% [at 19 µM] | activity change, negative = inhibition [13] 1.4% [at 18.9 µM] | activity change, negative = inhibition [14] -19.7% [at 19 µM] | activation [15] -0.0356% [at 19 µM] | activity change, negative = inhibition [16] -0.307% [at 18.9 µM]

Oc1cc(O)c(Cl)cc1Cl
inactive: Potency [1] | Potency [3] | outcome [4] | Potency [20] | Potency [17] | Potency [6] | Potency [7] | Potency [8] | Potency [9] | Potency [10] | Potency [11] | Potency [18] | Potency [19] | Potency [12] | Potency [13] | Potency [14] | Potency [15] | Potency [16]
active: Potency [2] 55.8 µM

C/C=C(\C)C(=O)OCCc1ccccc1
inactive: Potency [1] | Potency [2] | Potency [3] | outcome [4] | Potency [20] | Potency [17] | Potency [6] | Potency [7] | Potency [8] | Potency [9] | Potency [10] | Potency [11] | Potency [18] | Potency [19] | Potency [12] | Potency [13] | Potency [14] | Potency [15] | Potency [16]

CC(C)C(=O)Nc1cccc(C(F)(F)F)c1
inactive: Potency [1] | Potency [2] | Potency [3] | outcome [4] | outcome [5] | Potency [17] | Potency [7] | Potency [8] | Potency [9] | Potency [10] | Potency [18] | Potency [19] | Potency [12] | Potency [13] | Potency [15] | Potency [16]

c1cnc2c(n1)CCCC2
inactive: Potency [1] | Potency [2] | Potency [3] | outcome [4] | outcome [5] | Potency [6] | Potency [9] | Potency [10] | Potency [19] | Potency [13] | Potency [14] | Potency [15]

COC(=O)CCCC(=O)O
inactive: Potency [1] | Potency [2] | Potency [3] | outcome [4] | Potency [20] | Potency [17] | Potency [6] | Potency [7] | Potency [8] | Potency [9] | Potency [10] | Potency [11] | Potency [18] | Potency [19] | Potency [12] | Potency [13] | Potency [14] | Potency [15] | Potency [16]

Cc1cc(OI)c(C(C)C)cc1-c1cc(C(C)C)c(OI)cc1C
inactive: Potency [1] | Potency [2] | Potency [3] | outcome [4] | outcome [5] | Potency [17] | Potency [7] | Potency [8] | Potency [9] | Potency [10] | Potency [11] | Potency [19] | Potency [12] | Potency [13] | Potency [14] | Potency [15] | Potency [16]

Cc1nc2ccccc2n1Cc1ccc(Cl)cc1
active: Potency [1] 1.68 µM
inactive: Potency [2] | Potency [3] | outcome [4] | outcome [5] | Potency [17] | Potency [7] | Potency [8] | Potency [11] | Potency [18] | Potency [19] | Potency [13] | Potency [14] | Potency [16]

CC/C=C\CCOC(=O)c1ccccc1O
inactive: Potency [1] | Potency [2] | Potency [3] | outcome [4] | outcome [5] | Potency [17] | Potency [8] | Potency [9] | Potency [10] | Potency [11] | Potency [18] | Potency [19] | Potency [12] | Potency [13] | Potency [14] | Potency [15] | Potency [16]

Cc1ccc(OC(=O)c2ccccc2O)cc1
inactive: Potency [1] | Potency [2] | Potency [3] | outcome [4] | outcome [5] | Potency [17] | Potency [6] | Potency [7] | Potency [9] | Potency [10] | Potency [18] | Potency [19] | Potency [14] | Potency [15] | Potency [16]

CN(C(=O)CCCOc1ccc2[nH]c(=O)ccc2c1)C1CCCCC1
active: Potency [1] 10.6 µM
inactive: Potency [2] | Potency [3] | outcome [4] | outcome [5] | Potency [17] | Potency [7] | Potency [8] | Potency [14] | Potency [15]

CCCC(C)C=O (stereo not given)
inactive: Potency [1] | Potency [2] | Potency [3] | outcome [4] | outcome [5] | Potency [17] | Potency [6] | Potency [8] | Potency [9] | Potency [10] | Potency [11] | Potency [18] | Potency [19] | Potency [12] | Potency [13] | Potency [14] | Potency [15] | Potency [16]
